From PubChem BioAssay (Tox21)
Records with an inconclusive call do not appear. Entries that show only a call come without a potency. A number with no mark means an inactive call. Activity calls are given as the source filed them. Calls follow the shape of the dose curve; as a rule, active = well fitted activation curve with a large enough effect in the signal ratio in the repeat runs (not every such curve was filed as active); inconclusive = weak or mixed curves; inactive = flat fitted curve, though single readings scatter; the % refers to the signal ratio.

test: qHTS assay to identify small molecule agonists of H2AX (AID 1224845); conditions: CHO-K1 phospho-H2AX Ser139 HTRF, 3 h; series mostly up to 154 µM
In short: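 Wild-type CHO-K1 cells plated overnight, then exposed 3 hr at 37C to compounds at 15 concentrations (0.76% DMSO). Lysed, then HTRF anti-pH2AX(S139)-cryptate/anti-H2AX-d2 detection after 24 hr at room temperature; emissions 665 and 620 nm.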

SMILES | Potency
NC(=O)c1ccccc1C(N)=O | inactive
O=[N+]([O-])c1ccccc1CCO | inactive
CCCN(C1CCN(C(=O)C2CCNCC2)CC1)[C@@H]1CCc2ccc(OC)cc2C1 | inactive
O=C(N[C@@H](Cc1ccccc1)[C@@H](O)C(=O)N1C[C@@H](O)[C@@H](O)C1)c1cc2cc(Cl)ccc2[nH]1 | inactive
C(/C=C/C=C/Nc1ccccc1)=Nc1ccccc1 | inactive
CC(C)(C)c1ccc(CCC=O)cc1 | inactive
Sc1nc(S)nc(S)n1 | inactive

test: qHTS assay to identify small molecule agonists of the hypoxia (HIF-1) signaling pathway (AID 1224846); conditions: HRE-bla ME-180 cells, beta-lactamase ratio, 17 h; series mostly up to 76.8 µM
In short: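 A low-serum medium (0.5% dialyzed FBS) holding 2,000 HRE-bla ME-180 cells per well is preincubated for 5 hrs, dosed with compounds by pintool, and kept a further 17 hrs at 37C, 5% CO2 before CCF4-AM FRET detection of beta-lactamase.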

SMILES | outcome | activation
O=C(C1CCCCC1)N1CC(=O)N2CCCc3ccccc3C2C1 (stereo unspecified) | inactive | 
Nc1cccc2c(=O)[nH][nH]c(=O)c12 | inactive | 
CC(=O)Nc1ccccc1O | inactive | 
COc1ccnc2c1CCCCC2S(=O)c1nc2ccccc2[nH]1 (stereo unspecified) | inactive | 
Oc1ccc(CCNCCCCCCNCCc2ccccc2)cc1O | inactive | 
O=c1[nH]nc(-c2ccc([N+](=O)[O-])o2)o1 | inactive | 
COc1ccc(C(=O)Nc2ccccc2)cc1[N+](=O)[O-] | inactive | 
CCCCCCC/C=C/C=O | inactive | 
COC(=O)Cc1cccc2ccccc12 | inactive | 
CCCCOc1ccc(N)cc1 | inactive | 
Nc1ccccc1Nc1ccccc1 | inactive | 
CC/C=C\CCO | inactive | 
COC(=O)C(C)(C)C | inactive | 
CC(C)C/C=C(\C=O)c1ccccc1 | inactive | 
COc1ccc(/C=C/c2cc(OC)cc(=O)o2)cc1 | inactive | 
Oc1ccc(Oc2ccccc2)cc1 | inactive | 
O=C1c2ccccc2C(=O)C1c1ccc2ccccc2n1 | inactive | 

SMILES | outcome | activation
CCCCCCCCCC(C)C=O (stereo unspecified) | inactive | 
C=C[Si](OCC)(OCC)OCC | inactive | 
CC(C)CC(C)(C)C | inactive | 
CCCC1CCOC(C)S1 (stereo unspecified) | inactive | 
CC(C)(Cc1c[nH]c2ccccc12)NCC(O)COc1ccccc1C#N (stereo unspecified) | inactive | 
O=Cc1ccc(Cl)c([N+](=O)[O-])c1 | inactive | 
CCn1nc(Cc2ccccc2)cc1C1CCN(C[C@H]2C[C@H](N(C)[C@@H](C(=O)O)C(C)C)C[C@@H]2c2cccc(F)c2)CC1 | inactive | 
CC1=CC(=C(c2ccc(N)cc2)c2ccc(N)cc2)C=CC1=N |  | 0.607% [at 7.01 µM]
Clc1cc(Cl)c2c(c1)N=C1CCCCCN1C2 | inactive | 
COC(=O)/C=C/C(C)=C\C=C\C(C)=C\C=C\C=C(C)\C=C\C=C(C)\C=C\C(=O)O | inactive | 
NC(=O)c1ccccc1C(N)=O | inactive | 
O=C1c2ccccc2C(=O)c2c1ccc(O)c2O | inactive | 
O=[N+]([O-])c1ccccc1CCO | inactive | 
O=C(N[C@@H](Cc1ccccc1)[C@@H](O)C(=O)N1C[C@@H](O)[C@@H](O)C1)c1cc2cc(Cl)ccc2[nH]1 | inactive | 
C(/C=C/C=C/Nc1ccccc1)=Nc1ccccc1 | inactive | 
CC(C)(C)c1ccc(CCC=O)cc1 | inactive | 
Sc1nc(S)nc(S)n1 | inactive | 
